# Results reported in the supplement of paper PMC8728848.
# The full list was thinned out, with the strongest signals kept by preference.
# B1: AntigenI/IIA3VP1 (Streptococcus mutans), C9E3B4 (protein)
# chain: AANEADYQAKLTAYQTELARVQKANADAKAAYEAAVAANNAANAALTAENTAIKKRNADAKADYEAKLAKYQADLAKYQKDLADYPVKLKAYEDEQASIKAALAELEKHKNEDGNLTEPSAQNLVYDLEPNANLSLTTDGKFLKASAVDDAFSKSTSKAKYDQKILQLDDLDITNLEQSNDVASSMELYGNFGDKAGWSTTVSNNSQVKWGSVLLERGQSATATYTNLQNSYYNGKKISKIVYKYTVDPKSKFQGQKVWLGIFTDPTLGVFASAYTGQVEKNTSIFIKNEFTFYDEDGKPINFDNALLSVASLNREHNSIEMAKDYSGKFVKISGSSIGEKNGMIYATDTLNFKQGEGGSRWTMYKNSQAGSGWDSSDAPNSWYGAGAIKMSGPNNYVTVGATSATNVMPVSDMPVVPGKDNTDGKKPNIWYSLNGKIRAVNVPKVTKEKPTPPVKPTAPTKPTYETEKPLKPAPVAPNYEKEPTPPTRLEHHHHHH
# Experiments:
# Assay in all cases: glycan array binding signal (z-score within array); higher = stronger binding
# Conditions in all cases: glycan notation: IUPAC condensed, linker removed
# [1] = biological target: Fuc(a1-2)Gal(b1-3)GlcNAc(b1-3)Gal(b1-4)Glc
# Outline: (§1)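 Negative Z-scores can be read as non-binding. The Z-score is calculated within each array and then averaged across arrays of one protein sequence at different concentrations or buffers and across linkers. Arrays, 3228 in all, were curated from the Consortium for Functional Glycomics database and kept only where the protein sequence was available.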
# [2] = biological target: Fuc(a1-2)Gal(b1-3)GlcNAc6S
# Outline: as §1
# [3] = biological target: Fuc(a1-2)Gal(b1-3)[Fuc(a1-4)]GlcNAc
# Outline: as §1
# [4] = biological target: Fuc(a1-2)Gal(b1-4)Fuc(a1-3)]GlcNAc(b1-2)Man(a1-3)[Fuc(a1-2)Gal(b1-4)[Fuc(a1-3)]GlcNAc(b1-2)Man(a1-6)]Man(b1-4)GlcNAc(b1-4)GlcNAc
# Outline: as §1
# [5] = biological target: Fuc(a1-2)Gal(b1-4)GlcNAc(b1-3)[Fuc(a1-2)Gal(b1-4)GlcNAc(b1-6)]GalNAc
# Outline: as §1
# [6] = biological target: Fuc(a1-2)Gal(b1-4)[Fuc(a1-3)]GlcNAc(b1-3)Gal(b1-4)[Fuc(a1-3)]GlcNAc
# Outline: as §1
# [7] = biological target: Fuc(a1-2)[Gal(a1-3)]Gal(b1-4)GlcNAc(b1-2)Man(a1-3)[Fuc(a1-2)[Gal(a1-3)]Gal(b1-4)GlcNAc(b1-2)Man(a1-6)]Man(b1-4)GlcNAc(b1-4)[Fuc(a1-6)]GlcNAc
# Outline: as §1
# [8] = biological target: Fuc(a1-3)[Gal(b1-4)]GlcNAc(b1-3)Gal(b1-4)[Fuc(a1-3)]GlcNAc(b1-3)Gal(b1-4)[Fuc(a1-3)]GlcNAc
# Outline: as §1
# [9] = biological target: Fuc(a1-3)[Gal(b1-4)]GlcNAc(b1-3)GalNAc
# Outline: as §1
# [10] = biological target: Gal(a1-3)Gal(b1-3)GlcNAc(b1-2)Man(a1-3)[Gal(a1-3)Gal(b1-3)GlcNAc(b1-2)Man(a1-6)]Man(b1-4)GlcNAc(b1-4)GlcNAc
# Outline: as §1
# [11] = biological target: Gal(a1-3)Gal(b1-3)GlcNAc(b1-3)GalNAc
# Outline: as §1
# [12] = biological target: Gal(a1-3)Gal(b1-4)GlcNAc(b1-3)GalNAc
# Outline: as §1
# [13] = biological target: Gal(a1-3)Gal(b1-4)[Fuc(a1-3)]GlcNAc(b1-2)Man(a1-3)[Gal(a1-3)Gal(b1-4)[Fuc(a1-3)]GlcNAc(b1-2)Man(a1-6)]Man(b1-4)GlcNAc(b1-4)GlcNAc
# Outline: as §1
# [14] = biological target: Gal(a1-4)Gal(b1-4)GlcNAc(b1-3)Gal(b1-4)Glc
# Outline: as §1
# Gal(a1-4)GlcNAc = biological target: Gal(a1-4)GlcNAc
# Outline: as §1
# Gal(b1-2)Gal = biological target: Gal(b1-2)Gal
# Outline: as §1
# [15] = biological target: Gal(b1-3)GlcNAc(b1-2)Man(a1-3)[Gal(b1-3)GlcNAc(b1-2)Man(a1-6)]Man(b1-4)GlcNAc(b1-4)GlcNAc
# Outline: as §1
# [16] = biological target: Gal(b1-3)GlcNAc(b1-3)Gal(b1-4)GlcNAc(b1-3)Gal(b1-4)GlcNAc(b1-2)[Gal(b1-3)GlcNAc(b1-3)Gal(b1-4)GlcNAc(b1-3)Gal(b1-4)GlcNAc(b1-6)]Man(a1-6)[Gal(b1-3)GlcNAc(b1-3)Gal(b1-4)GlcNAc(b1-3)Gal(b1-4)GlcNAc(b1-2)Man(a1-3)]Man(b1-4)GlcNAc(b1-4)[Fuc(a1-6)]GlcNAc
# Outline: as §1
# Gal(b1-3)GlcNAc6S = biological target: Gal(b1-3)GlcNAc6S
# Outline: as §1
# [17] = biological target: Gal(b1-3)[Fuc(a1-4)]GlcNAc(b1-6)GalNAc
# Outline: as §1
# [18] = biological target: Gal(b1-4)GlcNAc(b1-2)Man(a1-3)[GlcNAc(b1-4)][Gal(b1-4)GlcNAc(b1-2)Man(a1-6)]Man(b1-4)GlcNAc(b1-4)GlcNAc
# Outline: as §1
# [19] = biological target: Gal(b1-4)GlcNAc(b1-2)[Gal(b1-4)GlcNAc(b1-4)]Man(a1-3)[GlcNAc(b1-4)][Gal(b1-4)GlcNAc(b1-2)Man(a1-6)]Man(b1-4)GlcNAc(b1-4)GlcNAc
# Outline: as §1
# [20] = biological target: Gal(b1-4)GlcNAc(b1-2)[Gal(b1-4)GlcNAc(b1-6)]Man(a1-6)[GlcNAc(b1-4)][Gal(b1-4)GlcNAc(b1-2)Man(a1-3)]Man(b1-4)GlcNAc(b1-4)GlcNAc
# Outline: as §1
# [21] = biological target: Gal(b1-4)GlcNAc(b1-3)Gal(b1-4)GlcNAc
# Outline: as §1
# [22] = biological target: Gal(b1-4)GlcNAc(b1-3)Gal(b1-4)GlcNAc(b1-3)Gal(b1-4)GlcNAc(b1-3)Gal(b1-4)GlcNAc(b1-2)Man(a1-3)[Gal(b1-4)GlcNAc(b1-3)Gal(b1-4)GlcNAc(b1-3)Gal(b1-4)GlcNAc(b1-3)Gal(b1-4)GlcNAc(b1-2)Man(a1-6)]Man(b1-4)GlcNAc(b1-4)[Fuc(a1-6)]GlcNAc
# Outline: as §1
# [23] = biological target: Gal(b1-4)GlcNAc(b1-3)Gal(b1-4)GlcNAc(b1-3)Gal(b1-4)GlcNAc(b1-3)Gal(b1-4)GlcNAc(b1-3)Gal(b1-4)GlcNAc(b1-3)Gal(b1-4)GlcNAc(b1-2)Man(a1-3)[Gal(b1-4)GlcNAc(b1-3)Gal(b1-4)GlcNAc(b1-3)Gal(b1-4)GlcNAc(b1-3)Gal(b1-4)GlcNAc(b1-3)Gal(b1-4)GlcNAc(b1-3)Gal(b1-4)GlcNAc(b1-2)Man(a1-6)]Man(b1-4)GlcNAc(b1-4)GlcNAc
# Outline: as §1
binder,measurement,setting,value
B1,glycan array binding signal (z-score),[1],-1.26
same,glycan array binding signal (z-score),[2],0.457
same,glycan array binding signal (z-score),[3],0.481
same,glycan array binding signal (z-score),[4],4.68
same,glycan array binding signal (z-score),[5],0.339
same,glycan array binding signal (z-score),[6],0.17
same,glycan array binding signal (z-score),[7],3.1
same,glycan array binding signal (z-score),[8],-0.372
same,glycan array binding signal (z-score),[9],2.64
same,glycan array binding signal (z-score),[10],3.47
same,glycan array binding signal (z-score),[11],2.79
same,glycan array binding signal (z-score),[12],-1.15
same,glycan array binding signal (z-score),[13],0.993
same,glycan array binding signal (z-score),[14],-0.067
same,glycan array binding signal (z-score),Gal(a1-4)GlcNAc,-0.879
same,glycan array binding signal (z-score),Gal(b1-2)Gal,-0.551
same,glycan array binding signal (z-score),[15],0.099
same,glycan array binding signal (z-score),[16],5.61
same,glycan array binding signal (z-score),Gal(b1-3)GlcNAc6S,0.094
same,glycan array binding signal (z-score),[17],3.1
same,glycan array binding signal (z-score),[18],-0.555
same,glycan array binding signal (z-score),[19],-0.31
same,glycan array binding signal (z-score),[20],-0.581
same,glycan array binding signal (z-score),[21],-0.087
same,glycan array binding signal (z-score),[22],3.27
same,glycan array binding signal (z-score),[23],3.91
